# Laboratory results reported in publication PMC8384837, “Expanding the binding specificity for RNA recognition by a PUF domain”.
# Substitutions are numbered along the chain they refer to.
# Legend:
# Assay in all cases: yeast three-hybrid, YBZ-1, SC-Leu-His + 0.5 mM 3-AT, 4 days
# Conditions in all cases: tags: N-Gal4 AD-HA kept; label: inside an RPR1-promoter hybrid RNA with tandem MS2 sites; ssRNA
# PUM1 PUF domain R3-WWG = PUM1 PUF domain R3-WWG (Homo sapiens, UniProt Q14671 828-1176, C935W;R936W;Q939G)
# Outline: (§1)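 The interaction score is the log change in variant frequency from input to selection. Scores were computed in log2 with a pseudocount of 1 for absent variants, using Illumina sequencing of PCR-amplified repeat regions. The input came from four days on SC-Leu and the selection from four days on SC-Leu-His + 0.5 mM 3-AT. The cells were strain YBZ-1 (LexA–MS2 coat fusion, HIS3 reporter) co-expressing Pumilio-1 PUF domain libraries and matching RNA elements from a centromeric plasmid.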
# PUM1 PUF domain R5-DHV = PUM1 PUF domain R5-DHV (Homo sapiens, UniProt Q14671 828-1176, C1007D;R1008H;Q1011V)
# Outline: as §1
# PUM1 PUF domain R5-HRL = PUM1 PUF domain R5-HRL (Homo sapiens, UniProt Q14671 828-1176, C1007H;Q1011L)
# Outline: as §1
# PUM1 PUF domain R5-SPC = PUM1 PUF domain R5-SPC (Homo sapiens, UniProt Q14671 828-1176, C1007S;R1008P;Q1011C)
# Outline: as §1
# PUM1 PUF domain R4-GPQ = PUM1 PUF domain R4-GPQ (Homo sapiens, UniProt Q14671 828-1176, N971G;H972P)
# Outline: as §1
# PUM1 PUF domain R4-DYR = PUM1 PUF domain R4-DYR (Homo sapiens, UniProt Q14671 828-1176, N971D;H972Y;Q975R)
# Outline: as §1
# PUM1 PUF domain R5-MRN = PUM1 PUF domain R5-MRN (Homo sapiens, UniProt Q14671 828-1176, C1007M;Q1011N)
# Outline: as §1
# PUM1 PUF domain R6-SFS = biological target: T1, PUM1 PUF domain R6-SFS (Homo sapiens, UniProt Q14671 828-1176, N1043S;Y1044F;Q1047S)
# T1 sequence: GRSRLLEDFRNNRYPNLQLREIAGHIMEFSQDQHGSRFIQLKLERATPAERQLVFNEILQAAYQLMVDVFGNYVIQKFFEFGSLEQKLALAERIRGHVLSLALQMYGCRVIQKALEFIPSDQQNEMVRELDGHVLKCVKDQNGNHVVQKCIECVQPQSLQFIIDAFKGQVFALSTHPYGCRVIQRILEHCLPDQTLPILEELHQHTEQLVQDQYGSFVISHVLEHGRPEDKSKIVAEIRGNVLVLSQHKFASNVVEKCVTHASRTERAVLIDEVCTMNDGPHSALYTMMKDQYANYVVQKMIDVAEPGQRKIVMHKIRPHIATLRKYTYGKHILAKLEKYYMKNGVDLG
# Outline: as §1
# PUM1 PUF domain R3-YFG = PUM1 PUF domain R3-YFG (Homo sapiens, UniProt Q14671 828-1176, C935Y;R936F;Q939G)
# Outline: as §1
# PUM1 PUF domain R8-KRR = PUM1 PUF domain R8-KRR (Homo sapiens, UniProt Q14671 828-1176, N1122K;Y1123R;Q1126R)
# Outline: as §1
# PUM1 PUF domain R6-NWP = biological target: T2, PUM1 PUF domain R6-NWP (Homo sapiens, UniProt Q14671 828-1176, Y1044W;Q1047P)
# T2 sequence: T1 sequence with S216N, F217W, S220P
# Outline: as §1
# PUM1 PUF domain R6-IWR = biological target: T3, PUM1 PUF domain R6-IWR (Homo sapiens, UniProt Q14671 828-1176, N1043I;Y1044W;Q1047R)
# T3 sequence: T1 sequence with S216I, F217W, S220R
# Outline: as §1
# PUM1 PUF domain R5-RAC = PUM1 PUF domain R5-RAC (Homo sapiens, UniProt Q14671 828-1176, C1007R;R1008A;Q1011C)
# Outline: as §1
# PUM1 PUF domain R8-RSR = PUM1 PUF domain R8-RSR (Homo sapiens, UniProt Q14671 828-1176, N1122R;Y1123S;Q1126R)
# Outline: as §1
# PUM1 PUF domain R6-VWQ = biological target: T4, PUM1 PUF domain R6-VWQ (Homo sapiens, UniProt Q14671 828-1176, N1043V;Y1044W)
# T4 sequence: T1 sequence with S216V, F217W, S220Q
# Outline: as §1
# PUM1 PUF domain R1-NRR = PUM1 PUF domain R1-NRR (Homo sapiens, UniProt Q14671 828-1176, S863N;Q867R)
# Outline: as §1
# PUM1 PUF domain R1-MVR = PUM1 PUF domain R1-MVR (Homo sapiens, UniProt Q14671 828-1176, S863M;R864V;Q867R)
# Outline: as §1
# PUM1 PUF domain R5-SIS = PUM1 PUF domain R5-SIS (Homo sapiens, UniProt Q14671 828-1176, C1007S;R1008I;Q1011S)
# Outline: as §1
# PUM1 PUF domain R4-NWP = PUM1 PUF domain R4-NWP (Homo sapiens, UniProt Q14671 828-1176, H972W;Q975P)
# Outline: as §1
# PUM1 PUF domain R4-EYI = PUM1 PUF domain R4-EYI (Homo sapiens, UniProt Q14671 828-1176, N971E;H972Y;Q975I)
# Outline: as §1
sequence,measurement,setting,value
GGCUAGAACUAGUGGAUCCCCCGGCGCCCGGCGGCUCGAGCCCGGGUAAGUGUAAUUAGUCUGCAUGCCGCCGGGCGCCAUGCCUGCAGGUCGACUCUAGAAAACAUG,binding signal,PUM1 PUF domain R3-WWG,4.2 log2 enrichment (interaction score)
GGCUAGAACUAGUGGAUCCCCCGGCGCCCGGCGGCUCGAGCCCGGGUAAGUGUAAGUAGUCUGCAUGCCGCCGGGCGCCAUGCCUGCAGGUCGACUCUAGAAAACAUG,binding signal,PUM1 PUF domain R3-WWG,4.28 log2 enrichment (interaction score)
GGCUAGAACUAGUGGAUCCCCCGGCGCCCGGCGGCUCGAGCCCGGGUAAGUGUUAAUAGUCUGCAUGCCGCCGGGCGCCAUGCCUGCAGGUCGACUCUAGAAAACAUG,binding signal,PUM1 PUF domain R5-DHV,4.07 log2 enrichment (interaction score)
same,binding signal,PUM1 PUF domain R5-HRL,4.98 log2 enrichment (interaction score)
same,binding signal,PUM1 PUF domain R5-SPC,2.48 log2 enrichment (interaction score)
GGCUAGAACUAGUGGAUCCCCCGGCGCCCGGCGGCUCGAGCCCGGGUAAGUGUACAUAGUCUGCAUGCCGCCGGGCGCCAUGCCUGCAGGUCGACUCUAGAAAACAUG,binding signal,PUM1 PUF domain R4-GPQ,2.42 log2 enrichment (interaction score)
same,binding signal,PUM1 PUF domain R4-DYR,6.53 log2 enrichment (interaction score)
GGCUAGAACUAGUGGAUCCCCCGGCGCCCGGCGGCUCGAGCCCGGGUAAGUGUAAAUAGUCUGCAUGCCGCCGGGCGCCAUGCCUGCAGGUCGACUCUAGAAAACAUG,binding signal,PUM1 PUF domain R5-MRN,3.24 log2 enrichment (interaction score)
same,binding signal,PUM1 PUF domain R6-SFS,4.67 log2 enrichment (interaction score)
same,binding signal,PUM1 PUF domain R3-YFG,4.07 log2 enrichment (interaction score)
same,binding signal,PUM1 PUF domain R5-DHV,3.41 log2 enrichment (interaction score)
same,binding signal,PUM1 PUF domain R8-KRR,3.15 log2 enrichment (interaction score)
same,binding signal,PUM1 PUF domain R6-NWP,2.64 log2 enrichment (interaction score)
same,binding signal,PUM1 PUF domain R6-IWR,6.32 log2 enrichment (interaction score)
same,binding signal,PUM1 PUF domain R5-RAC,0.59 log2 enrichment (interaction score)
same,binding signal,PUM1 PUF domain R4-DYR,1.4 log2 enrichment (interaction score)
GGCUAGAACUAGUGGAUCCCCCGGCGCCCGGCGGCUCGAGCCCGGGUAAGCGUAAAUAGUCUGCAUGCCGCCGGGCGCCAUGCCUGCAGGUCGACUCUAGAAAACAUG,binding signal,PUM1 PUF domain R8-RSR,2.47 log2 enrichment (interaction score)
same,binding signal,PUM1 PUF domain R8-KRR,5.14 log2 enrichment (interaction score)
GGCUAGAACUAGUGGAUCCCCCGGCGCCCGGCGGCUCGAGCCCGGGUAAGUGGAAAUAGUCUGCAUGCCGCCGGGCGCCAUGCCUGCAGGUCGACUCUAGAAAACAUG,binding signal,PUM1 PUF domain R6-NWP,2.26 log2 enrichment (interaction score)
GGCUAGAACUAGUGGAUCCCCCGGCGCCCGGCGGCUCGAGCCCGGGUAAGUGAAAAUAGUCUGCAUGCCGCCGGGCGCCAUGCCUGCAGGUCGACUCUAGAAAACAUG,binding signal,PUM1 PUF domain R6-VWQ,8.55 log2 enrichment (interaction score)
same,binding signal,PUM1 PUF domain R6-IWR,1.61 log2 enrichment (interaction score)
GGCUAGAACUAGUGGAUCCCCCGGCGCCCGGCGGCUCGAGCCCGGGUAAGUGUAAAUUGUCUGCAUGCCGCCGGGCGCCAUGCCUGCAGGUCGACUCUAGAAAACAUG,binding signal,PUM1 PUF domain R1-NRR,2.34 log2 enrichment (interaction score)
same,binding signal,PUM1 PUF domain R1-MVR,1.71 log2 enrichment (interaction score)
GGCUAGAACUAGUGGAUCCCCCGGCGCCCGGCGGCUCGAGCCCGGGUAAGUGUGAAUAGUCUGCAUGCCGCCGGGCGCCAUGCCUGCAGGUCGACUCUAGAAAACAUG,binding signal,PUM1 PUF domain R5-SIS,3.76 log2 enrichment (interaction score)
GGCUAGAACUAGUGGAUCCCCCGGCGCCCGGCGGCUCGAGCCCGGGUAAGUGUCAAUAGUCUGCAUGCCGCCGGGCGCCAUGCCUGCAGGUCGACUCUAGAAAACAUG,binding signal,PUM1 PUF domain R5-DHV,3.11 log2 enrichment (interaction score)
same,binding signal,PUM1 PUF domain R5-RAC,3.54 log2 enrichment (interaction score)
same,binding signal,PUM1 PUF domain R5-HRL,2.78 log2 enrichment (interaction score)
GGCUAGAACUAGUGGAUCCCCCGGCGCCCGGCGGCUCGAGCCCGGGUAAGUGUAUAUAGUCUGCAUGCCGCCGGGCGCCAUGCCUGCAGGUCGACUCUAGAAAACAUG,binding signal,PUM1 PUF domain R4-NWP,2.37 log2 enrichment (interaction score)
same,binding signal,PUM1 PUF domain R4-DYR,6.18 log2 enrichment (interaction score)
same,binding signal,PUM1 PUF domain R4-EYI,3.01 log2 enrichment (interaction score)
GGCUAGAACUAGUGGAUCCCCCGGCGCCCGGCGGCUCGAGCCCGGGUAAGUGUAAAUCGUCUGCAUGCCGCCGGGCGCCAUGCCUGCAGGUCGACUCUAGAAAACAUG,binding signal,PUM1 PUF domain R1-NRR,3.87 log2 enrichment (interaction score)
same,binding signal,PUM1 PUF domain R1-MVR,2.85 log2 enrichment (interaction score)
